SKN-1 inh: suppressors of acrylamide-induced Pgst-4::GFP reporter in worms, primary screen, SKN-1 inhibitor project, whole organism, uHTS, GFP/RFP fluorescence ratio, strain VP596; C. elegans VP596 Pgst-4::GFP/RFP ratio, 24 h; AID 624304, 2012; hit rate 0.49% among 360,000; inhibition, % at 21.8 µM;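 active = interference check ratio from 0.5 to 1.5 plus GFP to RFP signal ratio inhibition reaching or exceeding a fixed threshold, cut at about 30% in these data, passing the limit was not always enough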
CR mimetic SO: reduction of superoxide in aged yeast, primary screen, HTS | S. cerevisiae aged cells, superoxide DHE fluorescence; stronger effect = lower value | superoxide response (% of plate mean), % at 10 µM | hit rate 0.18% among 330,000;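 active = superoxide response under a set limit, about three screen SD below normal, cut at about 65% in these data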;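 also: yeast aged for seven days with compound at 30 °C before DHE staining; 100% = average MFI of all compound-treated wells on the plate with controls excluded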
ABCB6 inh MLPCN: ABCB6 transporter inhibitors, primary screen, K562-ABCB6 cells, flow cytometry, MLPCN library. ATP-binding cassette sub-family B member 6 (Homo sapiens), Q9NP58. K562-ABCB6 porphyrin accumulation, 1 h; stronger effect = lower value. fluorescence ratio to DMSO, % at 10 µM. hit rate 0.19% among 360,000;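 active = fluorescence ratio to DMSO below 75%, the collection mean minus 3 SD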;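 also: signal is porphyrin accumulated inside mitochondria; 100% equals median channel fluorescence of DMSO control wells; lower ratio means ABCB6 inhibition with less porphyrin fluorescence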
Target sequence (Q9NP58 whole entry, looked up): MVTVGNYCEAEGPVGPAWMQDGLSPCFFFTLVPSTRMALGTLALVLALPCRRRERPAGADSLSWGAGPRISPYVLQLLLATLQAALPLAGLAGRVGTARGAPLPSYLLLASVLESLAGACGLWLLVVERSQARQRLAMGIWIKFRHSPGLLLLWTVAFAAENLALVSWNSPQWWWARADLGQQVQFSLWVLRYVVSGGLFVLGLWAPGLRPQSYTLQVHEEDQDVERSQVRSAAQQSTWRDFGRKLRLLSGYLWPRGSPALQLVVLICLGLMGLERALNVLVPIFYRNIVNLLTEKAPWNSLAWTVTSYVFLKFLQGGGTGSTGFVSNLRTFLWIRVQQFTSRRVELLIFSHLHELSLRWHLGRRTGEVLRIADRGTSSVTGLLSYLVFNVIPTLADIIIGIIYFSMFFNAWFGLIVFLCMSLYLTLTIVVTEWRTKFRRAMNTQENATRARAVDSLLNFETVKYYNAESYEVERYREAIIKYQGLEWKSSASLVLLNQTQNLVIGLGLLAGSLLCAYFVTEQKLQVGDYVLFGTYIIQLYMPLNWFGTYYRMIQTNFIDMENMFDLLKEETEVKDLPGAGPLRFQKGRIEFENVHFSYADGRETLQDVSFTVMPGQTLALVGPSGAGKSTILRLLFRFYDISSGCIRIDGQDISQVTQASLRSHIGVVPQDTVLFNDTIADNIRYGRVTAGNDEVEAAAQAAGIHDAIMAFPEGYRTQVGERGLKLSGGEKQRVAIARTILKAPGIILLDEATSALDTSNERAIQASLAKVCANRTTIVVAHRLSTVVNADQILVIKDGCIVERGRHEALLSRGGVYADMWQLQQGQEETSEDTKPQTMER
VLA-4 inh: inhibition in human VLA-4 binding assay, primary screen, VLA-4 allosteric modulator project, MLPCN library, flow cytometry, VLA-4 expressing cells; inhibition, % (about 7 µM as worked out from the volumes in the protocol); ligand binding flow cytometry; AID 2557, 2010; hit rate 0.2% among 330,000; Integrin alpha-4 (Homo sapiens), P13612; in the data active = inhibition above about 50%
Platelet DG rel: inhibitors of platelet dense granule secretion, primary screen, cell-based, MLPCN, human platelets. inhibition, %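 (compounds screened at 7.5 µM in platelet-rich plasma)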. human platelet-rich plasma, SFLLRN dense granule ATP release, luminescence. hit rate 0.22% among 300,000;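 active = mean replicate score, as percent of positive control, at or above 50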
ABCB6 inh CP1: ABCB6 transporter inhibitors, confirmation, K562-ABCB6 cells, flow cytometry, cherry pick 1. AID 602430, 2012. K562-ABCB6 porphyrin accumulation, 1 h; stronger effect = lower value. shares compounds with ABCB6 inh MLPCN. ratio response (% of DMSO), % at 10 µM. 700 tested, under 10 active;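 active = repeat-averaged ratio response below 75% of DMSO, the collection mean minus 3 SD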;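 also: median porphyrin fluorescence at 575 nm with 488 nm excitation from mitochondria; lower ratio means less porphyrin signal so ABCB6 inhibition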
The depositor's hits bear a star; ? = inconclusive; nt = no result given. Hits are enriched below; roughly 1.2% of the tested compounds scored in any of these assays.

SMILES	SKN-1 inh	CR mimetic SO	ABCB6 inh MLPCN	VLA-4 inh	Platelet DG rel	ABCB6 inh CP1
COc1ccc(-c2coc3c(C(=O)NCC4CC4)cccc23)c(C)c1	-14	nt	97	nt	nt	nt
COc1cc(NC(=O)c2cc3c(=O)n(C)c4ccccc4c3n2C)cc(OC)c1OC	6	111	102	-2	1	nt
c1cncc(-c2csc(-c3cccnc3)n2)c1	4	97	105	-1	11	nt
CC(=O)Nc1ccc(Nc2ncnc3c2cnn3-c2ccccc2)cc1	13	106	92	10	-2	nt
CCOC(=O)c1ccc(S(=O)(=O)N2CCC(C(=O)O)CC2)cc1	-3	91	104	8	17	nt
COc1ccccc1Oc1nc2c(c(=O)n(Cc3ccccc3F)c(=O)n2C)n1C	10	89	74*	2	-3	98
O=C(CCC(=O)N1CCN(c2ccc(F)cc2)CC1)N1CCN(c2ccc(F)cc2)CC1	-5	101	99	3	9	nt
COC(=O)[C@]12CCCCC=C1N(Cc1ccco1)C(=O)[C@H](CC(=O)NCc1ccc(C)o1)C2	16	nt	101	nt	nt	nt
O=C(CN1CCN(S(=O)(=O)c2ccc(Br)cc2)CC1)Nc1ccc(F)cc1	5	107	93	37	4	nt
CC1(C)CC(=O)c2cc(C(=O)NC3CCSC3=O)c(=O)n(-c3ccc(Cl)cc3)c2C1 (stereo unspecified)	1	96	63*	-10	9	101
COc1ccc(NC(=O)c2sc3nc4n(c(=O)c3c2C)CCC4)c(OC)c1	nt	nt	nt	nt	nt	102
COCc1nnc(NC(=O)c2c(-c3c(Cl)cccc3Cl)noc2C)s1	10	99	67*	11	-4	101
CCC(C)NC(=O)CCc1nnc2ccc(N3CCC(C)CC3)nn12 (stereo unspecified)	2	103	61*	8	14	99
COCC1CCCN(C(=O)c2ccc(OC3CCN(Cc4ccccn4)CC3)cc2)C1 (stereo unspecified)	-5	95	12*	-17	1	95
C=CCn1c(SCC(=O)Nc2sccc2C(N)=O)nc2sc(C)c(C)c2c1=O	4	100	76	-6	5	nt
O=C(Nc1ccc2nn(-c3ccccc3)nc2c1)c1ccco1	-7	97	77	-5	nt	nt
COc1cccc(CNC(=O)[C@@H]2CCCN2C(=O)OC(C)(C)C)c1	13	nt	96	nt	nt	nt
CC1(Oc2cccnc2Cl)CCN(Cc2ccc(OC(F)(F)F)cc2)C1 (stereo unspecified)	25	nt	99	nt	nt	nt
CN1CCN(c2nc3ccccc3nc2C(C#N)C(=O)OC2CCCCC2)CC1 (stereo unspecified)	3	109	65*	-1	-2	99
O=C(c1cccs1)N1CCC(c2nc3c(nnn3Cc3cccc(Cl)c3)c(=O)[nH]2)CC1	4	98	101	4	8	99
CCOC(=O)c1c(-c2ccc(F)cc2)csc1NC(=O)CCN1C(=O)c2ccccc2C1=O	14	99	101	11	-8	nt
CC(=O)c1ccc(S(=O)(=O)NCc2cccnc2)cc1	4	108	73*	6	0	98
O=C(C1CCN(S(=O)(=O)c2c(Cl)cccc2Cl)CC1)N1CCCCCCC1	-4	131	72*	8	-15	99
Cc1cc(C)c(C#N)c(N2CCN(Cc3ccccc3)CC2)n1	13	136	47*	-2	-23	99
COc1cc(OC)c(C#N)c(S(=O)(=O)Cc2ccccc2)c1	-1	100	68*	-6	0	99
SMILES	SKN-1 inh	CR mimetic SO	ABCB6 inh MLPCN	VLA-4 inh	Platelet DG rel	ABCB6 inh CP1
CCc1nc2ccc(C(=O)NC(C)(C)C)cn2c1N(CC)Cc1cccc(Br)c1	-1	nt	96	nt	nt	nt
COc1cc2c(C(=O)NCCN(C)C)cn(CC(C)C)c(=O)c2cc1OC	-2	107	69*	0	-7	101
O=C(Cn1cnc([N+](=O)[O-])c1)Nc1ccc(Cl)cc1Cl	5	nt	97	nt	nt	nt
CCOC(=O)C1CCN(S(=O)(=O)c2ccc(Cl)s2)CC1	-3	104	68*	6	-2	99
C#CCOc1ccccc1CNC1CCN(Cc2ccccc2)CC1	-3	101	57*	-4	0	98
CN1CCN(NC(=O)c2cc(-c3ccc(Cl)s3)nc3ccccc23)CC1	5	105	72*	3	12	101
CCOC(=O)C1CCCN(C(=O)C2(c3ccc(Cl)cc3)CCCC2)CC1 (stereo unspecified)	8	nt	105	nt	nt	nt
CCc1nc2ccc(C(=O)NCc3ccc4c(c3)OCO4)cn2c1N(C)Cc1cccs1	19	nt	95	nt	nt	nt
N#CCCN/N=C(\Cc1nc2ccccc2[nH]1)c1ccccc1	-3	88	61*	-14	4	108
Cc1ccc(NC(=O)CC2SCCNC2=O)cc1Cl (stereo unspecified)	-8	94	67*	5	-3	100
Cc1cnc(C(=O)Nc2cccc3ncccc23)cn1	-12	107	89	1	4	nt
Oc1ccc(-c2csc(Nc3ccccn3)n2)c(O)c1	7	107	99	-17	-8	nt
O=C(NCCc1csc(-c2cccnc2)n1)c1ccc(Cl)cc1	-1	92	74*	-10	1	101
COC1=CC(C)C2CC3OC(=O)CC4C(C)=C(OC)C(=O)C(C2(C)C1=O)C34C (stereo unspecified)	16	nt	99	nt	nt	nt
CCOC(=O)C1CCN(S(=O)(=O)c2ccc(OCC)cc2)CC1	-1	87	99	-1	1	101
CC[n+]1c(/C=C(\C)Nc2ccccc2)sc2ccccc21	11	81	101	-4	nt	nt
Cc1nn(C)c(C)c1S(=O)(=O)N(CC(=O)N1CCc2ccccc21)c1ccc(C(C)C)cc1	-3	96	79	0	-10	nt
Cc1nnc(NC(=O)c2nn(CC(C)C)c(=O)c3ccccc23)s1	3	81	98	-3	0	nt
COc1ccc(S(=O)(=O)NC(=O)C2(C)CCN2C(=O)C2CC2)cc1 (stereo unspecified)	11	nt	99	nt	nt	nt
Nc1ccc2nc(N)sc2c1	6	nt	100	nt	nt	nt
CC(=O)Nc1cc2nn(-c3ccccc3)nc2cc1Cl	-3	124	89	-6	7	nt
COc1cc(/C=N/N=C(\N)c2nonc2N)ccc1O	16	102	99	7	?	nt
